# Experimental data taken from the supplement of paper PMC11417369.
# Over roughly 25,000 sequences, “ln(normalized median fluorescence intensity)” has its median near 9.7; the highest 2% begin near 11. Many of the other results were omitted from the sample, so the highest values are more common in it than they were.
# Test system: PfAP2-HC AP2 domain (GST-tagged)
# Assay: gcPBM binding intensity (ln(normalized median fluorescence intensity)); higher = stronger DNA binding
# Summary of the method: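 Binding intensity is defined as the maximum Masliner-normalised natural-log median intensity across replicate spots for either probe orientation. It was measured on an Agilent 4 × 180k array of primer-extended double-stranded 36-bp intergenic genomic probes and negative controls, to which GST-tagged P. falciparum DNA-binding domains made in E. coli were applied for 1 h in 1× PBS with 1% milk, 0.2 mg/ml BSA, 0.5% salmon testes DNA and 0.03% Triton X-100. Detection was by Alexa488 anti-GST antibody and scanning at 488 nm.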
row,Sequence,gcPBM binding intensity (ln)
1,ACCGTGGGAGGACACACACACACACCCACATATATA [CACACA_site4339],10.8
2,AATAAAAAGGAACACACACACACACCGATATATATA [CACACA_site5895],11.2
3,TTGGGGTATCTTCCTATGCACACTTGTTATGTACTA [CACACA_site831],9.85
4,ATATATATATATATGTGTACATATATATATCATATG [XGTACX_site3126],9.68
5,CAAGCACCCAGACACACACACACACCCACACCCACA [CACACA_site369],11.2
6,AAACCGTGGGAGCACACACACACACCCACCCATATA [CACACA_site332],10.4
7,AACACATACAAACACACACACAAAAAAAAAAAAAAA [CACACA_site393],10.4
8,AAAACAAACAGACACACACACATATATATATATATA [CACACA_site3655],10.8
9,TACAATACCGTACAGGTGCAACTAGCCAAAAAAAAG,9.75
10,TAAGAAATAAATAGTACACACATAGACACACGCACA [CACACA_site6821],10.7
11,TCATCCACATATTGTAGTACAAGATAATTGTTTATT [XGTACX_site1634],9.63
12,AAAAAAGTTGTATTTGCACACATAAAAAAAAGATAT [CACACA_site3839],9.93
13,AAAAAAAAAAAACATACACACACATATATATATATA [CACACA_site8452],10.7
14,ATAAACAGATCATATACATGCATATATGTAGAATAA [TGCATGCA_site157],9.82
15,ACATACATACCCCCACGTACGTACCGAAACACCACC [XGTACX_site1982],9.84
16,CAATTTGGTGTACAGGTGCACATGCCTCACGATAAA [GTGCAC_site9650],9.61
17,ATAATATTATGAACCTGTACATAATTTTTCTTTTCT [XGTACX_site3377],9.62
18,AAAAAAAACAGACACATACACACAAAAATGTTATAA [CACACA_site82],10.9
19,TATTTTTAATATTTTGCATGCAGTATTTTATAAAAT [TGCATGCA_site250],9.52
20,CTAAAATACGGACACACACACACATATATATATATA [CACACA_site6138],11.4
21,TACAAAATGGGGAACACACACATATATAAATAAATA [CACACA_site7751],11.1
22,AAAAAAAAAAAACACACACACACATACCCATACATA [CACACA_site5575],11.3
23,TTATGTTGTAAATACACACATACATATACATACACA [CACACA_site733],9.91
24,TACAGATACGGACACACACACACACCCAGACAAAAA [CACACA_site4432],11

row,Sequence,gcPBM binding intensity (ln)
1,AAAAAAATGAAACACACACACACATATATATATATA [CACACA_site1043],10.4
2,AATATAGATACATATACACACACACCCATACATATA [CACACA_site9137],10.6
3,TTTTTTTTTTTGATTTGTACACAAAAAAAATATATG [XGTACX_site4547],9.42
4,ATAAATATAACATATTGTACCCTTAAAAAGGAACAA [XGTACX_site352],9.5
5,TATGTGTTCAGTATTGCACACACACTCCAAAATAAA [CACACA_site8018],10
6,ATTAAATACATTAACACACACACAAATAAATACATA [CACACA_site5583],10.4
7,AAGTATTACAACCACACACACACCTATATATCATAG [CACACA_site7878],11
8,TGCATATACGCAAGCACACATATATATATATATATA [CACACA_site1069],9.6
9,ATCAAATAGAGACACACACACCTAAACATAAAAGAA [CACACA_site7321],10.6
10,CAAGCACAGAAACACACACACACACCGACACAGACA [CACACA_site4359],10.9
11,ATACCTATTTGATGAGTGCATTATCCAATATATGTA,9.59
12,ACATAATTAACAAATACACACACACCCACCCACAAA [CACACA_site8069],10.7
13,TCTCATAGTAAACACACACACACACCCACATATATA [CACACA_site5034],10.6
14,ATAGTAAACGAAATAAAAAGATTAGCATAATATCCT [CACACA_negctrl_site1730],9.79
15,AGCACAGACGGACACACACACACACCCACAGACACA [CACACA_site4358],11.4
16,TGACATAAATTTAATACACACACAAAGAAAAAAAAA [CACACA_site9354],10.2
17,TAAATAAATAAAAAAACACACATATATATATATATA [CACACA_site4029],10
18,AATATAAAAATGTTTACACACACACCCAAATATATT [CACACA_site2511],10.2
19,TATCTCATAGTATACACACACACACCCACCCATATA [CACACA_site1739],10.7
20,TTTATTAAACTTGACACACACACACCCACATATATA [CACACA_site760],10.2
21,CACAAAAATAAACACACACACATATATATATATATA [CACACA_site4704],10.4
22,AAAAAACTTCACATATGTACTTAAAAAAAATTAAAA [XGTACX_site2368],9.43
23,ATAGTATACAGACACACACACACACCCATATATATA [CACACA_site1736],11.7
24,TTTAAATAAAAATGGAGTACTCTAAAAAAAAAAAAA [XGTACX_site1233],9.37
